This is a sample that favours compounds with a hit; in the whole collection about 1.4% have one here.
E coli Lon inh – inhibitors of E. coli Lon protease, primary screen, biochemical, fluorescence polarization; purified E. coli Lon protease; inhibition, % at 7.94 µM; 360,000 tested, 0.42% active; AID 602123, 2011; in the data active means inhibition above about 13%, passing the limit was not always enough
BCLXL inh – inhibitors of human Bcl-xL, primary screen, biochemical, fluorescence polarization, HTS | Bcl-2-like protein 1 (Homo sapiens), Q07817 | inhibition, % at 10.9 µM | GST-Bcl-xL / FITC-Bim BH3 peptide fluorescence polarization | 320,000 tested, 0.7% active;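 active means inhibition above the mean of all tested compounds plus 3 SD, cutoff set per campaign, cut at about 30% in these data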;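 further: inhibitors lower millipolarization by displacing the labeled peptide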
GLD-1 RNA inh – GLD-1/TGE RNA complex disruptors, primary screen, biochemical, fluorescence polarization; purified GLD-1 + fluorescein TGE RNA; inhibition, % at 5.96 µM; 320,000 tested, 0.44% active; AID 2280, 2010; Female germline-specific tumor suppressor gld-1 (Caenorhabditis elegans), Q17339;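 active means percent inhibition above a per-plate cutoff, the plate mean of test compounds plus 3 SD, cut at about 30% in these data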
Target sequence (Q17339 whole entry, looked up): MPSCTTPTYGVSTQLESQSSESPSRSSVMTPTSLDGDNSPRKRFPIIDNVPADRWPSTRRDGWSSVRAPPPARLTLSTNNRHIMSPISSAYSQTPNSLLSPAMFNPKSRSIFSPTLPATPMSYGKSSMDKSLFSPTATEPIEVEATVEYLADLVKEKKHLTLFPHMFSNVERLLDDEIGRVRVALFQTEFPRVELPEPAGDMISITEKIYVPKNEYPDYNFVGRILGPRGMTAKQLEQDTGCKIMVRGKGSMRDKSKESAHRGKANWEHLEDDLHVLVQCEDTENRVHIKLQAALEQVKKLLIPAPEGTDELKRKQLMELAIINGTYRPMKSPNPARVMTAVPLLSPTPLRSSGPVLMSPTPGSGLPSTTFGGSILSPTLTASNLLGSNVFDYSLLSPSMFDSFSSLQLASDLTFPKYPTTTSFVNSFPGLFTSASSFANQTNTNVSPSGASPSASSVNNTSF
MEX-5 binding – MEX-5 zinc finger RNA-binding disruptors – biochemical, C. elegans, fluorescence polarization, MLPCN library, primary screen; MEX-5/FITC-TCR2 RNA binding; stronger effect = lower value; 300,000 tested, 0.38% active; Zinc finger protein mex-5 (Caenorhabditis elegans), Q9XUB2; activity score (negative = inhibition of binding), % at 10 µM;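 active means inhibition past about -25% in most replicates, and total fluorescence under double the plate's negative control median, limit read from the data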
MCL1-BIM inh – inhibitors of MCL1 binding to BIM-BH3, primary screen, biochemical, fluorescence polarization | AID 2057, 2009 | GST-MCL1 / FITC-Bim-BH3 fluorescence polarization | 320,000 tested, 0.68% active | inhibition, % at 10.9 µM;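 active means inhibition above the mean inhibition of all tested compounds plus 3 SD, set per campaign, cut at about 40% in these data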;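 further: higher means more loss of mP so more displacement of Bim peptide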
E coli Lon conf – E. coli Lon protease inhibitor retest, confirmation, biochemical, fluorescence polarization; shares compounds with E coli Lon inh; purified E. coli Lon; inhibition, % at 7.94 µM; 1,400 tested, 31% active; AID 602230, 2012; in the data active means inhibition above about 16%
Numbers stand for hits; n = inactive; x = no result shown; + = active, no number.

SMILES | E coli Lon inh | BCLXL inh | GLD-1 RNA inh | MEX-5 binding | MCL1-BIM inh | E coli Lon conf
COC(=O)c1ccc(OC(=O)c2cccnc2SC)cc1 | 87.7 | n | n | n | n | n
CC1(C)Cc2c(sc3[nH]c(=S)n(Cc4ccco4)c(=O)c23)CO1 | n | n | n | n | n | x
Nc1[nH]n(-c2c(Cl)cc(Cl)cc2Cl)c(=O)c1N=Nc1ccc(S(=O)(=O)Nc2ncccn2)cc1 | 21 | x | n | x | x | n
CCOc1ccc(NC(=O)CN(C)C(=O)COc2cccc3c2OC(C)(C)C3)cc1OCC | n | n | n | x | n | x
CN(C)C(=O)c1cccc(-c2cnc3c(NC=O)cc(-c4ccccc4N(C)C)cn23)c1 | + | x | x | x | x | 124
CSc1ccccc1NC(=O)C1(C)CCN1C(=O)Cc1ccc(-c2ccccc2)cc1 (stereo unspecified) | n | x | x | x | x | x
O=[N+]([O-])c1cccc2nc3ccccc3c(NCCCn3ccnc3[N+](=O)[O-])c12 | n | x | x | x | x | x
O=C(NCCc1nnc2ccc(N3CCCC3)nn12)c1ccccc1 | 19 | n | n | n | n | n
COc1ccc(N2CCN(C(=O)COC(=O)CC(NC(N)=O)c3ccc(Cl)cc3)CC2)cc1 (stereo unspecified) | n | x | x | x | x | x
O=Cc1cc(N=Nc2ccccc2Cl)ccc1O | 25 | n | n | n | n | 36
Cc1cc(C)c(Cn2c(=O)n(CCCC(=O)NCc3ccco3)c(=O)c3ccccc32)c(C)c1 | 18 | n | n | n | n | n
CC(=O)N1CCN(c2ccc(NCc3ccc(-c4cccc(Cl)c4)o3)cc2)CC1 | n | x | n | x | x | x
CC(C)C(=O)NNC(=O)c1csc(-c2cccs2)n1 | 25 | n | n | n | n | n
COC(=O)C1=C(C(=O)OC)C2C(C)=CC(C)=CN2C(C(=O)OC)=C1C(=O)OC (stereo unspecified) | 20.3 | n | n | n | n | n
Cc1nc(CC(=O)N2CCN(c3cccc(C)c3C)CC2)cs1 | 23.7 | n | n | n | n | n
O=C1C=CC(=Nc2cccc3c2C(=O)c2ccccc2-3)O1 | + | x | x | x | x | n
CC1(C)CC(=O)C2=C(C1)Nc1ccccc1NC2c1ccccc1F (stereo unspecified) | 33.5 | n | n | n | n | n
C[C@@H]1CN([C@H](C)CO)C(=O)c2cc(C#CC(C)(C)O)cnc2O[C@@H]1CN(C)C(=O)C1CC1 | n | x | x | x | x | x
CCOC(=O)N1CCN(C(=O)CSc2ccc3nnc(-c4ccncc4)n3n2)CC1 | 24 | n | n | n | n | n
CCOC(=O)N1CCN(C(=O)C[C@@H]2C[C@@]3(C(=O)OCC)CCCC=C3N(Cc3ccc4c(c3)OCO4)C2=O)CC1 | n | x | x | x | x | x
CCOC1=C2[C@@H](CN(S(=O)(=O)c3ccc(C)cc3)[C@H]2c2ccccc2Cl)[C@H]2C(=O)N(C(C)(C)C)C(=O)[C@H]2C1 | n | x | x | x | x | x
CCCN1CCCc2cc(CN)ccc21 | 38 | 108 | 46 | -60 | 127 | 47
O=Cc1cc(N=Nc2cccc(C(=O)O)c2)ccc1O | 15 | n | n | n | n | 24
CN1CCc2c(sc(NC(=O)c3ccc(C(=O)c4ccccc4)cc3)c2C(N)=O)C1 | 45 | n | n | n | n | n
CC(C)[C@@H]1Cc2[nH]c(=S)[nH]c(=O)c2[C@H](CCc2ccccc2)O1 | n | x | x | x | x | x
SMILES | E coli Lon inh | BCLXL inh | GLD-1 RNA inh | MEX-5 binding | MCL1-BIM inh | E coli Lon conf
Oc1ccccc1C1=NC(c2ccccc2)NC(c2ccccc2)C1 (stereo unspecified) | n | x | x | x | x | x
CC1CC(C)CN(C(=O)Cn2nnc(-c3ccccc3)n2)C1 (stereo unspecified) | n | n | n | n | n | x
O=C(Nc1ccncc1)c1cc(S(=O)(=O)N2CCCC2)ccc1Cl | 21 | x | n | x | x | n
Cc1ccc2nc(-c3ccccc3)c(Cc3ccsc3)n2c1 | n | x | x | x | x | x
CC(C)c1ccc(Nc2c([N+](=O)[O-])c(=O)n(C)c3ccccc23)cc1 | n | n | n | n | n | x
Cc1c(C(=O)NCc2ccccc2C(F)(F)F)sc(=O)n1Cc1ccccc1C#N | n | x | x | x | x | x
O=C(NC1CCCCC1)c1cc(S(=O)(=O)N2CCCCC2)ccc1N1CCOCC1 | 20 | n | n | x | n | n
O=C(Nc1ccc(Oc2ccccc2)cc1)c1ccc(Cn2c(=O)[nH]c3ccsc3c2=O)cc1 | n | n | n | n | n | x
CCn1c(SCC(=O)Nc2cc(C)on2)nnc1-c1ccco1 | n | n | n | n | n | x
COC(=O)c1ccc(N2C(c3cc(OC)cc(OC)c3)=Cc3ccc(-c4cccnc4)cc3C2CC(=O)C2CC2)cc1 (stereo unspecified) | n | x | x | x | x | x
Cc1ccc(S(=O)(=O)NCc2ccc3[nH]c(C)cc3c2)cc1 | n | n | n | n | n | x
COc1ccc(S(=O)(=O)Cc2ccc(C(=O)NC3CCCCC3)o2)cc1 | 27 | n | n | n | n | n
COc1ccc(C2C3=C(CC(C)(C)CC3=O)Oc3ncn4nc(-c5ccccc5)nc4c32)cc1 (stereo unspecified) | 26 | x | x | x | x | n
O=C(NC1CCCCCC1)c1cc(S(=O)(=O)N2CCCCC2)ccc1N1CCOCC1 | n | n | n | n | n | x
CC(C)CN(C(=O)Cn1c(Cl)nc2c1c(=O)n(C)c(=O)n2C)C1CCS(=O)(=O)C1 (stereo unspecified) | 16 | n | n | n | n | n
COCCCN(C(=O)C1=COCCO1)c1c(N)n(Cc2ccccc2)c(=O)[nH]c1=O | n | x | x | x | x | x
O=C1CCCc2ccccc2N1Cc1ccc(Cl)cc1Cl | 18.0 | n | n | n | n | n
O=C1CCCc2ccccc2N1Cc1ccccc1Cl | n | n | n | n | n | x
Cc1c(C)n(CCC#N)c2ccccc12 | n | n | n | n | n | x
COc1cc(/C=C/CN2CCC(C(=O)NC(c3ccc(F)cc3)c3ccc4ccccc4n3)CC2)ccc1OC(C)=O (stereo unspecified) | 26 | x | x | x | x | n
O=C(c1cnccn1)N1CCN(S(=O)(=O)c2ccc3ccccc3c2)CC1 | 20 | n | n | n | n | n
CC(C)NC(=O)C1(C)CCN1C(=O)C1(c2ccccc2)CC1 (stereo unspecified) | n | x | x | x | x | x
O=C(/C(=C/O)N=Nc1ccccc1)c1cccs1 | 22 | n | n | n | n | n
COc1cc2[nH]c(=S)nc(NCc3ccccn3)c2cc1OC | 26 | x | x | x | x | 57
O=C(c1cc(C2CCCCN2S(=O)(=O)c2cccs2)on1)N1CCOCC1 (stereo unspecified) | n | x | x | x | x | x
CCC(=O)NC(c1cc(Cl)c2ccccc2c1O)C1CC1 (stereo unspecified) | 21 | 151 | n | x | n | n
CCOCCCn1c(=N)c(C(=O)NCc2ccc3c(c2)OCO3)cc2c(=O)n3ccccc3nc21 | x | x | x | n | x | x
C[C@H](NC(=O)[C@@H]1CSC2c3ccccc3C(=O)N21)C(=O)NCCc1ccc(F)cc1 (stereo partly specified) | 23 | n | n | n | n | n
COC(=O)c1ccc2nc(-c3ccc(F)cc3)c(Cc3ccsc3)n2c1 | n | x | x | x | x | x

Bioassay records (PubChem BioAssay)
